Assay outcomes (PubChem BioAssay)
ClpP mod: qHTS Assay for Activators of ClpP; ATP-dependent Clp protease proteolytic subunit (Bacillus subtilis (strain 168)), P80244; Potency, µM (highest dose often 57.5 µM); purified B. subtilis ClpP, FRET peptide cleavage, 20 min; AID 651965, 2013; actives 1.9% (n = 340,000); active = well fitted falling curve with a large enough effect; inconclusive = small, poorly fitted or top-dose-only effect; inactive = no such curve, though single readings can be large or run the other way; note: the source files actives as falling curves though it sought activators and does not explain the sign; nearly all actives have a fitted effect of over 65% in size
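FRET quenching reversal measured ClpP activation: 10 microg/mL B. subtilis ClpP at pH 8 with the FRET-FV decapeptide, read at 430 nm after 320 nm excitation. The 20-min minus 0-min signal was scaled between DMSO/no-enzyme wells and ADEP (5.8 microM final).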
Eya2 phos inh: Eya2 (human) phosphatase inhibition; O00167; recombinant Eya2, OMFP fluorescence dephosphorylation (OMFP is methylfluorescein phosphate); Potency, µM (highest dose often 76.9 µM), most hits filed as inhibitors; actives 0.006% (n = 330,000)
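Eya2 protein (added as 0.2 uM solution) was preincubated with compound for 10 min at ambient temperature in 50 mM HEPES pH 7.5, 50 mM NaCl, 5 uM MgCl2, 0.05% BSA, 1 mM DTT. OMFP (added at 50 uM) then reacted 10 min; fluorescence read at 485/525 nm.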
USP2a inh: USP2a (human) protease inhibition | USP2 core, Ub-CHOP2 coupled fluorogenic reporter, 485/531 | actives 0.01% (n = 330,000) | O75604 | AID 463254 | Potency, µM (highest dose often 38.3 µM), hits mostly inhibitors
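Deubiquitinase activity read as fluorescence (485/531 nm) after Ub-CHOP2 cleavage activates the enterokinase reporter on its substrate; USP2 core 10nM, Ub-CHOP2 and substrate 25nM each, 30min compound preincubation then 60min RT; data normalized to NEM, curves fitted.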
Integrin act MD: activators of alpha7 integrin expression for muscular dystrophy; alpha7betagal myoblasts, beta-gal FDG fluorescence, 48 h; Potency, µM (doses to about 38.3 µM), actives largely listed as activators; actives 0.064% (n = 350,000); note: nearly all actives have a fitted effect of over 60% in size
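alpha7betagal+/- myoblasts (passage 13, 250/well) treated 48 h at 37C with compounds at 1:260 dilution of DMSO stock. Lysed, then beta-galactosidase activity read as FDG fluorescence (ex 480/em 540) after 30 min, with pre-read for autofluorescence.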
Mm-Cpn inhibitor: inhibitors of Methanococcus maripaludis chaperonin TRiC (MmCpn) | purified Mm-Cpn ATPase, ADP Transcreener TR-FRET | actives 0.031% (n = 330,000) | AID 504842 | Potency, µM (highest dose often 76.9 µM), usual class: inhibitors; note: nearly all actives have a fitted effect of over 80% in size
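ATPase turnover read by TR-FRET ADP competition (Eu cryptate antibody/ADP-d2, 665/590 nm): 10uM ATP final, 25nM Mm-CPN final, 30 min 37degC after 10-min compound preincubation, pH 7.4 Tris/KCl/MgCl2/DTT buffer.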
p53 reactivator: mutant p53 re-activation in reporter cells. H1299 p53-A138V BP100-luciferase reporter, luminescence, 24 h. Potency, µM (highest dose often 92.2 µM), usual class: activators. actives 0.063% (n = 320,000). AID 504706; note: nearly all actives have a fitted effect of over 45% in size
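p53-null H1299 cells stably carrying temperature-sensitive p53-A138V and a BP100-luciferase reporter were pinned with compounds (4-point, 1:5 series) and held 24 hrs at 37 deg C. Luminescence was read 10 min after detection reagent.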
Numbers stand for hits; - = inactive; ? = inconclusive; . = no result given; ! = a repeat was not active; [ ] = remark or other dose. Many of the other results were omitted from the sample, so hits are more common in it than they were. Unless noted, calls come from the whole dose curve; as a rule, active = well fitted curve in the direction sought with a large enough effect; inconclusive = small, poorly fitted or top-dose-only effect, or another doubt; inactive = no such curve, though single readings can be large; an effect the other way counts as inactive or inconclusive.

SMILES	ClpP mod	Eya2 phos inh	USP2a inh	Integrin act MD	Mm-Cpn inhibitor	p53 reactivator
Cc1ccccc1N=Cc1cccc(O)c1O	-	-	-	-	-	-
Cn1cc(C2NC(=O)c3ccccc3N2)c2ccccc21 (centres undefined)	28µM	.	.	-	.	.
COCCOC(=O)C1=C(C)NC2=C(C(=O)CC(C)(C)C2)C1c1cccnc1 (centres undefined)	28.2µM	-	-	-	-	-
CCOc1ccc2[nH]c(C)c(CN3CCCCC3)c(=O)c2c1	-	-	-	-	-	-
O=C(CNC(=O)c1ccco1)Nc1cc(Cl)ccc1N1CCOCC1	28.2µM	-	-	-	-	-
Cc1c(C(=O)N2CCN(c3ccc([N+](=O)[O-])cc3)CC2)sc2ncn(CC(=O)N3CCOCC3)c(=O)c12	.	-	-	-	-	-
CN1c2ccccc2-c2nc3ccccc3n2C1c1ccccn1 (centres undefined)	-	-	-	-	-	-
c1coc(-c2nc3ccccn3c2Nc2ccc3c(c2)OCCO3)c1	-	.	.	.	.	.
COc1ccc(-n2cccc2/C=C2/NC(=O)N(c3cccc(Cl)c3)C2=O)cc1	25.1µM	-	-	-	-	-
O=C(O)Cn1c(-c2cccs2)cc2cc(Cl)ccc21	-	.	.	.	.	.
Cc1ccc2c(C)nc(N/C(N)=N/S(=O)(=O)c3ccccc3)nc2c1	28.2µM	-	-	-	-	-
CN(C)NC(=S)Nc1cccc(C(F)(F)F)c1	.	-	-	-	-	-
CSc1ccc(/C=C/c2ccnc3ccccc23)cc1	-	.	.	.	.	.
CCOC(=O)Nc1c2ccccc2nc2ccccc12	-	-	-	-	-	-
CCC(=O)NC(=S)Nc1ccccc1F	13µM	-	-	-	-	-
CCCN(CC(=O)Nc1ccccc1C)C(=O)c1cn2ccccc2n1	32µM	-	-	-	-	-
CS(=O)(=O)Nc1ccccc1C(=O)Nc1cccc(Cl)c1	-	-	-	-	-	-
Cc1ccc(C(=O)Nc2ccc(-c3nc4ccccc4s3)c(O)c2)c(C)c1	-	.	.	.	.	.
O=C(CBr)c1ccc(Oc2ccc(C(=O)C[n+]3cccc(Br)c3)cc2)cc1	-	.	.	.	.	.
CCCCCCCCCCCCCCCC[n+]1ccc(C)cc1	-	.	.	.	.	.
CCOc1ccc(NC(=O)CN(C)C(=O)CCCc2nc3ccccc3c(=O)[nH]2)cc1OCC	16µM	-	-	-	-	-
CCOC(=O)c1cccnc1SCc1cc(=O)n2ccccc2n1	31.6µM	-	-	-	-	?
CCOC(=O)CC1(C)NC(=O)c2c(C)sc(C(=O)OCC)c2N1 (centres undefined)	?	-	-	-	-	-
O=C(O)c1ccc(N(c2ccccc2)c2ccccc2)cc1	16µM	-	-	?	-	-
Cc1cccc(-n2c(SCC(=O)Nc3ccccc3C)nc3c(oc4ccccc43)c2=O)c1	-	.	.	.	.	.
SMILES	ClpP mod	Eya2 phos inh	USP2a inh	Integrin act MD	Mm-Cpn inhibitor	p53 reactivator
O=C(Nc1ccncc1)c1cnn2c1NC(=C1CC1)C=C2C(F)F	-	.	.	.	.	.
CCOC(=O)c1c(NC(=O)C2C3C=CC(CC3)C2C(=O)O)sc(C)c1C (centres undefined)	28µM	-	-	-	-	-
c1ccc2c(c1)CCN(c1ncnc3c1[nH]c1ccccc13)C2	20µM	-	-	-	-	-
COc1ccc(CC(=O)NCC(c2cccs2)S(=O)(=O)c2ccc(Cl)cc2)cc1 (centres undefined)	-	.	.	.	.	.
CC(CCO)Nc1nc2c(c(=O)n(C)c(=O)n2C)n1Cc1ccc(Br)cc1 (centres undefined)	-	.	.	.	.	.
Cc1c(-n2cc(C(=O)O)c(=O)c3cc(F)c(N4CCCC(O)C4)c(F)c32)c(=O)n(-c2ccccc2)n1C (centres undefined)	10µM	-	-	-	-	-
Cc1ccc(N2C(=O)c3ccccc3NC2c2ccccc2O)cc1 (centres undefined)	-	-	-	-	-	?
O=C1c2ccccc2C(=O)N1c1ccc(S(=O)(=O)N2CCOCC2)cc1	-	.	.	.	.	.
N#Cc1nc(-c2ccco2)oc1N1CCN(c2cccc(Cl)c2)CC1	31.6µM	-	-	-	-	-
Cc1ccc(C(=O)Nc2c(C)cc(-c3ccc(Cl)cc3)oc2=O)cc1	14µM	-	-	-	-	-
CCOC(=O)N1CCN(c2nc3ccccc3nc2C(C#N)S(=O)(=O)c2ccc(C)cc2)CC1 (centres undefined)	32µM	-	-	-	-	-
Cc1ccc2nc(-c3ccc(NC(=O)C(C)N4C(=O)c5ccccc5C4=O)cc3)sc2c1 (centres undefined)	25µM	-	-	-	-	?
CC(=O)O[C@@]12CO[C@@H]1C[C@H](O)[C@@]1(C)C(=O)[C@H](O)C3=C(C)[C@@H](OC(=O)C(O)[C@@H](NC(=O)OC(C)(C)C)c4ccccc4)C[C@@](O)([C@@H](OC(=O)c4ccccc4)[C@H]21)C3(C)C (some centres undefined)	-	.	.	.	.	.
N.N.O=C(O)C1(C(=O)O)CCC1.[Pt+2]	.	-	.	.	.	.
O=[N+]([O-])c1cccc(-c2nc(-c3cccs3)c(-c3cccs3)[nH]2)c1	-	-	-	-	-	-
COc1ccccc1CCNC(=O)Cc1c(C)c2cc3c(C)coc3cc2oc1=O	-	.	.	.	.	.
COc1cccc2c1cc1c(=O)n(CC(=O)N3CCN(c4cccc(C(F)(F)F)c4)CC3)nc(C)n12	15.8µM	.	.	.	.	.
CCOc1ccc(CCNC(=O)CSc2cc(=O)n(CC)c3ccccc23)cc1OCC	31.6µM	-	-	-	-	-
Cc1cc2nn(-c3ccc(F)cc3)nc2cc1NC(=O)c1ccc(OC(C)C)cc1	-	.	.	.	.	.
Cc1ccc(S(=O)(=O)C(C#N)c2nc3ccccc3nc2N2CCN(C)CC2)cc1 (centres undefined)	-	-	-	-	-	-
CC(C)Oc1ccc(C(=O)N/N=C/c2ccc(-c3ccc(S(=O)(=O)Nc4ncccn4)cc3)o2)cc1	14.1µM	-	-	-	-	-
CCOC(=O)C1CN(S(=O)(=O)c2ccccc2)CCN1S(=O)(=O)c1ccccc1 (centres undefined)	-	-	-	-	-	-
COc1ccccc1C(=O)Nc1c(C(=O)c2ccccc2)oc2ccccc12	-	.	.	.	.	.
CCc1cnc2c(c1SCc1c(F)cccc1Cl)c(=O)n(C)c(=O)n2C	-	.	.	.	.	.
Cc1ccc(-c2nnc3c(C(F)(F)F)nc4ccccc4n23)cc1	13µM	-	-	-	-	-
CCCCn1c(-c2ccc(Cl)cc2)nc2c(=O)n(C)c(=O)[nH]c21	11.2µM	-	-	-	-	?
CC(C)(CO)NCc1ccccc1OCC(=O)Nc1ccccc1	-	-	-	-	-	-
O=[N+]([O-])c1ccc(Cl)cc1N/N=C/c1ccncc1	-	?	-	5.6µM	-	.
COCc1cc(=O)n2[nH]c(-c3ccccc3)cc2n1	25µM	-[15.4 µM]	-	-	-	?
Cc1cc(Cl)nc2nc(Cl)ccc12	-	.	.	.	.	.
